The values that follow come from PubChem BioAssay AID488969 (Vanderbilt High Throughput Screening Facility, 2010).

The full ranking holds about 110,000 compounds; the median of “z-score” is about -0.1, and the highest 2% start at about 2. This excerpt belongs to a sample that is enriched for the highest values. Calls of active or inactive are those of the source.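 How the source made its calls: active means z-score in the third read window above 3 or below -3; inactive means the rest.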

Metabotropic glutamate receptor 8 (Rattus norvegicus), sequence (P70579 whole entry, looked up): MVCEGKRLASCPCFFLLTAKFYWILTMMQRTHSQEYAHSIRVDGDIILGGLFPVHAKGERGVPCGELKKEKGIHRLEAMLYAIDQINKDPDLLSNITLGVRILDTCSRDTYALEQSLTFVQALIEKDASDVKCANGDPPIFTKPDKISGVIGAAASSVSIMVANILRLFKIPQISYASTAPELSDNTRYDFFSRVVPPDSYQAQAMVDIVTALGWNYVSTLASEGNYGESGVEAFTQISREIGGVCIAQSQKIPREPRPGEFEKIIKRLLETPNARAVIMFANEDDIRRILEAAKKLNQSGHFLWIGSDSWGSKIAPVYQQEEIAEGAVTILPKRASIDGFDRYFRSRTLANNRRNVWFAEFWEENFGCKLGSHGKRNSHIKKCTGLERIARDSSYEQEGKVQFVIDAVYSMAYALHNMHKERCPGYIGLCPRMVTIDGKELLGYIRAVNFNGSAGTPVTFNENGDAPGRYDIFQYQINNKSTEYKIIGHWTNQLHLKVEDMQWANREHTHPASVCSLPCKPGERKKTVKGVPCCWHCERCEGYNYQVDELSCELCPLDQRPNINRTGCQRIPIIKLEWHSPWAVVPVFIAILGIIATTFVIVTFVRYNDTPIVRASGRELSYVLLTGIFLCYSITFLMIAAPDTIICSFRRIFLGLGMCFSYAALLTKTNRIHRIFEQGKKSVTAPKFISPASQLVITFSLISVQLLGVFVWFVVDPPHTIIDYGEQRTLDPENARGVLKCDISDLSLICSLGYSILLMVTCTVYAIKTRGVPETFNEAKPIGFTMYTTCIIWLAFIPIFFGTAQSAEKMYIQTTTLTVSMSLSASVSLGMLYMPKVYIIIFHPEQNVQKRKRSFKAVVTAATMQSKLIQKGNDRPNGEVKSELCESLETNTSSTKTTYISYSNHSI

The test has as its target Metabotropic glutamate receptor 8 (Rattus norvegicus) (UniProt P70579). In words: mGluR8 Gi/Go-coupled signaling modulation – cell-based, rat, thallium flux, HTS, primary screen (AID 488969). The following applies: HEK293 rat mGluR8, GIRK (G protein-gated inwardly rectifying potassium channel) thallium flux, FluoZin2; at 10 µM; stronger effect = higher value; submaximal glutamate (EC20) added with thallium.
`O=C(CN1C2=NCCCN2c2ccccc21)c1ccc(Cl)cc1Cl` registered a z-score of 0.287.

`CC(=O)C1=C(c2ccccc2)NC(=O)NC1c1ccccc1OCC#N` (stereo unspecified): the z-score turned out to be 1.96.

With `CCOC(=O)Cc1cc(-c2ccc(O)cc2)nc2ccc3ccccc3c12`, the z-score is 0.0725.

For `CCNC(=O)NC(=O)C(C)Sc1nc2cc(C(=O)OC)ccc2c(=O)n1-c1ccccc1` (stereo unspecified), the z-score stood at 0.204.

On to `O=C(Nc1ccc2oc(-c3ccncc3)nc2c1)c1c(F)c(F)c(F)c(F)c1F`, for which the z-score was 3.39 (active).

`COC(=O)c1ccccc1NC(=O)c1cccc(NC(=O)CSCc2ccccc2)c1C`: the z-score is -0.0727.

For the compound `COc1cccc(NC(=O)Cn2cc3c(n2)CCCCC3)c1`, the z-score is 2.89.

On to `C=CCNC(=O)/C(=C\c1ccc2c(c1)OCO2)NC(=O)c1ccc(Br)cc1`, for which the z-score is -0.116.

For the compound `Cc1cccc(-c2n[nH]c(=S)n2/N=C/c2ccc(C)s2)c1`, the z-score was 0.7.

The compound `COc1ccc(C(=O)NCC(=O)NCC2COc3ccccc3O2)cc1` (stereo unspecified) registered a z-score of 1.

Regarding `CCN(CC)c1ccc(/C=N/NC(=S)NCc2ccco2)cc1`, the z-score was 0.137.

Take `CC(=O)c1cccc(NC(=O)CN(c2cccc(F)c2)S(C)(=O)=O)c1`: the z-score is -0.268.

With `O=C(CN1CCN(Cc2ccc3c(c2)OCO3)CC1)Nc1ccc2c(c1)OCCO2`, the z-score is 0.156.

Turning to `Cc1ccc(S(=O)(=O)NCCNC(=O)C2CCCNC2=O)cc1` (stereo unspecified), the z-score was found to be 2.41.

Turning to `O=C(CSc1nc(-c2ccc(F)cc2)cs1)N1CCc2ccccc21`, the z-score is -0.119.

Regarding `O=C(N/N=C/c1cccn1-c1ccc([N+](=O)[O-])cc1)C(O)c1ccccc1` (stereo unspecified), the z-score was 0.181.

With `OCCn1c(SC2CCCCC2)nc2ccccc21`, the z-score was determined as 0.162.

As to `COc1ccc(CCn2c(=N)c(C(=O)NCc3ccco3)cc3c(=O)n4ccccc4nc32)cc1`, the z-score was 0.369.

Take `CCn1nnc(-c2ccccc2NC(=O)c2cc(OC)c(OC)c(OC)c2)n1`: the z-score was found to be -1.03.

For `CC(=O)c1ccc(OCC(O)CN2C(C)CCCC2C)cc1` (stereo unspecified), the z-score is -0.288.

`CCCc1cc(=O)[nH]c(SCC(=O)N2N=C(c3ccc(Cl)cc3)CC2c2ccco2)n1` (stereo unspecified) gave a z-score of -0.126.

`NC(=O)CSc1nc2c(sc3ccccc32)c(=O)n1CCCN1CCOCC1`: the z-score was 0.869.

The compound `N#Cc1ccccc1NC(=O)COC(=O)CSc1nc2ccccc2o1` displayed a z-score of -2.27.

For `COc1ccc(OCC(=O)Nc2ccc(C)cc2)cc1`, the z-score was -0.351.

As to `Cn1c(-c2ccccc2O)cc2ccccc21`, the z-score was 0.085.

`CCC(=O)Nc1c(C(=O)N2CCCCCC2)cnn1-c1ccc(C)c(C)c1` gave a z-score of 2.47.

In turn, `Cc1cc(/C=N\NC(=O)CC(=O)NC2CCCCC2)c(C)n1-c1cccc(Cl)c1Cl` yielded a z-score of -0.438.

In the case of `CC(=O)Nc1ccccc1Nc1cc(C#N)c(C#N)cc1[N+](=O)[O-]`, the z-score was -0.00232.

`Cc1cc(=O)oc2cc(OCC(=O)Nc3nnc(CC(C)C)s3)ccc12` registered a z-score of -0.0633.

`COc1ccccc1-n1c(SCC(=O)N2CCc3ccccc32)nc2c(c1=O)SCC2`: the z-score is -0.558.

Compound `COc1ccc(CCn2c(N)c(S(=O)(=O)c3cccs3)c3nc4ccccc4nc32)cc1OC` returned a z-score of -0.349.

Take `O=C(CSc1nc(-c2ccco2)cc(C(F)(F)F)n1)N1CCN(c2ccc(Cl)cc2)CC1`: the z-score was -0.455.

As to `COc1cc(NC(=O)COC(=O)CNC(=O)c2ccc(Cl)cc2)c(C)cc1[N+](=O)[O-]`, the z-score is -0.644.

Regarding `O=C(N/C(=N\O)c1ccccc1)Nc1ccc(Cl)cc1`, the z-score was 2.01.

Regarding `Cc1ccc(C2CC2C(=O)NNC(=S)Nc2cccc(C)c2)cc1` (stereo unspecified), the z-score was 3.29 (active).

Take `CCCCC1(O)CC(C(F)(F)F)=NN1C(=O)COc1ccccc1` (stereo unspecified): the z-score was 0.45.

`CN(C(=S)Nc1ccc(SC(F)F)cc1)c1ccc(O)cc1`: the z-score was 0.142.

As for `CC(/C=N/NC(=O)c1c(Br)cnn1C)=C\c1ccccc1`, the z-score is 3.16 (active).

Regarding `CC1=NN(C(=O)Cc2ccc(C)cc2)C(O)(c2cccnc2)C1` (stereo unspecified), the z-score is 0.145.

Compound `CC(/C=N/NC(=O)c1ccncc1)=C\c1ccccc1` yielded a z-score of 0.474.

Take `COc1ccc(N2C(=O)C3C4C=CC(CC4)C3C2=O)c([N+](=O)[O-])c1` (stereo unspecified): the z-score is -0.215.

For `CN(Cc1ccccc1)C(=S)NC(=O)c1ccc(-c2ccccc2)cc1`, the z-score was 4.13 (active).

In turn, `Fc1ccccc1CNC(=S)Nc1ccc(Cl)cc1` returned a z-score of 2.23.

For the compound `COc1ccc(-c2nc(C#N)c(N3CCC(C(N)=O)CC3)o2)cc1`, the z-score amounted to -0.0894.

On to `COc1ccccc1N1CCN(CCCC(=O)c2ccc(F)cc2)CC1`, for which the z-score was -0.123.

In turn, `Cc1cccc(C)c1NC(=O)C(c1cccc([N+](=O)[O-])c1)N(C)C(=O)c1ccccn1` (stereo unspecified) displayed a z-score of -0.125.

Consider `CCCN1C(=O)/C(=C/c2ccco2)SC1=Nc1ccc(OC)cc1`, for which the z-score was -0.105.

On to `COC(=O)Cc1c[nH]c2cccc(OCC(O)CN(Cc3ccccc3)C(C)C)c12` (stereo unspecified), for which the z-score was 0.637.

`Cc1ccsc1/C=N/NC(=O)c1sccc1C`: the z-score was 5.91 (active).

Take `Fc1ccc(C2NC(=S)NC3=C2N2CCC3CC2)cc1` (stereo unspecified): the z-score came to -0.0689.

On to `Cc1ccc(C(=O)Nc2cnc3ccccn3c2=O)cc1`, for which the z-score is 4.27 (active).

For `COc1ccc(CCn2nnnc2C(c2ccc(C)cc2)N2CCN(C)CC2)cc1OC` (stereo unspecified), the z-score is 0.0408.

`CC(=C1C(=O)c2ccccc2C1=O)N1CCN(Cc2ccccc2)CC1` returned a z-score of -0.06.

`Cc1ccc(C(=O)NC(=S)Nc2ccc3c(c2)OCCO3)c(C)c1` showed a z-score of 2.7.

As for `O=C(Nc1cccc(Cl)c1)Nc1ccc(Cl)cn1`, the z-score was 0.563.

The compound `Cc1ccc2cc(CN(CCN3CCCC3)C(=O)Nc3ccc(F)cc3)c(=O)[nH]c2c1C` yielded a z-score of 2.05.

`CCCCn1c(CN(C)Cc2ccccc2)nc2c1c(=O)n(C)c(=O)n2C` registered a z-score of 0.165.

The compound `CN(C)S(=O)(=O)N1CCN(S(=O)(=O)c2ccccc2)CC1` registered a z-score of -0.177.

`O=C(COc1ccccc1)Nc1nc(-c2cccs2)cs1` displayed a z-score of 2.15.

Consider `CCCCc1ccc(NC(=S)Nc2ccc(Nc3ccc(OC)cc3)cc2)cc1`, for which the z-score was determined as -0.0123.

Regarding `O=C(CSCc1cnn(-c2ccccc2)c1-n1cccc1)NCc1ccc2c(c1)OCO2`, the z-score came to 0.533.

As to `Cc1cc(C)c(CSc2ncc(-c3ccc([N+](=O)[O-])cc3)[nH]2)c(C)c1`, the z-score is -0.26.

Regarding `Cc1ccc2c(Cl)cc(Cl)c(OCC(=O)Nc3cccc(S(=O)(=O)N(C)C)c3)c2n1`, the z-score was 0.415.

Take `Cc1cc(C)cc(OCC(=O)Nc2ccc3c(c2)C(=O)c2ccccc2C3=O)c1`: the z-score was -0.124.

Regarding `COc1ccc(S(=O)(=O)NC(C(C)C)C(C)C)cc1OC`, the z-score was 0.101.

For `O=C(Nc1ccc(C(F)(F)F)cc1)c1cc(-c2cccnc2)nc2ccc(Br)cc12`, the z-score is -0.0141.

On to `O=C1c2oc3ccccc3c(=O)c2C(c2cccc(O)c2)N1c1ccccn1` (stereo unspecified), for which the z-score was -0.576.

With `Cc1ccc2cc(CN(Cc3cccs3)Cc3nnnn3CC3CCCO3)c(=O)[nH]c2c1` (stereo unspecified), the z-score was -0.0837.

In turn, `COC(=O)Cc1ccc(NC(=O)c2ccc(C(C)(C)C)cc2)cc1` displayed a z-score of -0.0938.

With `CC(/C=N/n1c(-c2ccco2)n[nH]c1=S)=C\c1ccco1`, the z-score is 0.1.

As to `CCCCn1nc(-c2ccccc2)c2nc3ccccc3nc21`, the z-score was -0.013.

Compound `CCCC(=O)n1nc(-c2cccnc2)nc1N` had a z-score of 0.575.

Compound `CSc1nccc(Oc2ccc(C#N)cc2)n1` registered a z-score of -0.172.

Consider `CC1CCN(c2ccc(C(=O)Nc3ccc4c(c3)OCO4)cc2[N+](=O)[O-])CC1`, for which the z-score worked out at -0.237.

For the compound `CCc1cc2c(=O)c(Oc3ccccc3)c(C)oc2cc1O`, the z-score was 0.432.

The compound `O=C(Oc1ccc(-c2nnco2)cc1)N(c1ccccc1)c1ccccc1` yielded a z-score of 0.519.

As for `CC1CC(C)CN(CCOCCSc2ccccc2)C1` (stereo unspecified), the z-score was 0.729.

`Cc1ccc(S(=O)(=O)N2CCOCC2)c2nsnc12` yielded a z-score of -0.358.

`O=C(/C=C/c1ccccc1)NC(NC(=S)Nc1cccc(O)c1)C(Cl)(Cl)Cl` (stereo unspecified) gave a z-score of 2.09.

`C=CCNC(=S)Nc1ccc(Br)cc1F`: the z-score was -0.377.

In turn, `C/C(=N\NC(N)=S)c1ccc(Cl)s1` displayed a z-score of 2.19.

As to `COCCCNC(=O)c1cc2c(=O)n(C)c3ccccc3c2n1C`, the z-score was -0.127.

In the case of `CC(=O)NCCn1c(SCC(=O)NCC2CCCO2)nc2ccccc2c1=O` (stereo unspecified), the z-score was 0.564.

On to `CCc1ccc2c(c1)c1nnc(NN)nc1n2CC`, for which the z-score was -0.278.

`CC(=NCCCN(C)C)C1=C(O)c2ccccc2C1=O`: the z-score was 0.45.

`Cc1ccc(-c2[nH]n3c(=O)c4c(nc3c2C)CCCC4)cc1`: the z-score is 11 (active).

Turning to `COn1c(=S)[nH]c2ccccc2c1=O`, the z-score was 1.06.

In the case of `CCN1CCCC1CNc1ncnc2c1[nH]c1ccc(F)cc12` (stereo unspecified), the z-score was determined as 2.55.

As for `Fc1ccccc1NC(=S)NN(Cc1ccccc1)c1ccccc1`, the z-score is 5.03 (active).

As to `O=C(NNS(=O)(=O)c1ccccc1)C1CCN(S(=O)(=O)c2ccc(Cl)cc2)CC1`, the z-score was -0.131.

The compound `COc1ccc(C(=O)CSc2nnc(-c3ccc(C)cc3)o2)cc1` registered a z-score of 2.18.

In turn, `COc1ccc(-c2nc3ccccn3c2NCc2ccc3c(c2)OCO3)cc1` registered a z-score of -1.02.

For `CCS/C(N)=N/N=C/c1cc(C)ccc1O`, the z-score was -0.389.

As for `O=C(CCC(=O)Nc1ccccc1Cl)N/N=C/c1ccccc1`, the z-score turned out to be -0.0425.

Regarding `CCCc1ccccc1OCCNC(C)=O`, the z-score is -0.472.

As for `Cc1ccccc1OCC(=O)NNC(=S)NC(=O)c1ccco1`, the z-score was 8.07 (active).

Regarding `Cn1nnc(NC(=O)c2ccco2)n1`, the z-score is 0.813.

With `Cc1ccccc1Nc1nc(N)nc(CSc2nc3ccccc3c(=O)n2C)n1`, the z-score was 0.919.

The compound `CCn1nc(C(=O)OCC(=O)c2ccc3c(c2)OCCO3)c2ccccc2c1=O` yielded a z-score of -0.721.

On to `O=C(Cc1ccccc1)N1CCN(C(=O)c2ccco2)CC1`, for which the z-score is -0.0691.

Regarding `COc1ccccc1C(=O)NCc1ccccc1`, the z-score was -0.524.

In the case of `Cc1ccccc1CN1C2=NCCCN2c2ccccc21`, the z-score was 3.26 (active).

In the case of `C/C(=N\NC(=O)c1cc(Cl)ccc1O)c1ccc(Br)s1`, the z-score was 6.48 (active).

On to `CC(=O)Nc1cccc(NC(=O)CSc2nnc(Cc3cccn3C)n2-c2ccc(C)cc2)c1`, for which the z-score was -0.278.

For `CCCCOC(=O)c1ccc(NC(=O)c2cnc3n(c2=O)CCS3)cc1`, the z-score is 0.203.

Turning to `CCOc1ccccc1N(CC(=O)Nc1ccccc1C(=O)O)S(C)(=O)=O`, the z-score amounted to 0.403.
